The values below come from PubChem BioAssay (NCI).

Values joined by “and” are separate entries in the source; they are usually repeats but may differ in a detail not shown here. Identical values can stand only once. This is part of a sample that, as a whole, favours compounds with a hit. Of some 83,000 tested, about 20% had one in any assay.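 How to read the values: 0–100, growth inhibition (40 = 60% inhibited); 0, no net growth; -100 to 0, cell death (-40 = 40% of starting cells died; -100 = all dead).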 A number with no mark means an inactive call. Active and inactive are the calls of the source. How the source made its calls: active means growth percent below 10; inactive means the rest.

The subject of the experiment is MDA-MB-468 breast. In words: NCI-60 one-dose screen, 48 h (100 = growth as untreated, 0 = no growth, -100 = all killed). Particulars: 10 µM unless noted.
For `CN1CCN(Cc2ccc(NC(=O)c3cncc(C#Cc4c(N)ncc5ccc(F)cc45)c3)cc2C(F)(F)F)CC1`, the growth was 54.3%.
In the case of `CCNC(=O)C1CCCN1C(=O)C(CCCN=C(N)N)NC(=O)C(CC(C)C)NC(=O)C(CC(C)C)NC(=O)C(Cc1ccc(O)cc1)NC(=O)C(CO)NC(=O)C(Cc1c[nH]c2ccccc12)NC(=O)C(Cc1cnc[nH]1)NC(=O)C1CCC(=O)N1` (stereo not given), the growth is 87.4%.
Under `COc1ccc(NC(=O)Nc2ccc(Nc3nc(C)cc(Nc4ccc(C)cc4)n3)cc2)cc1` stands -68.9% (active); under `O=C(Nc1ccc2c(c1)C(=O)c1ccccc1-2)c1ccccc1`, 85.6%; under `CCCC(C)OCC(=O)O` (stereo not given), 92.1%.
Under `C[N+](C)(C)c1ccc(CC2c3ccccc3-c3ccccc32)cc1` stands -24.1% (active); under `COc1ccc(C(C)c2cc(OC)c(OC)c(OC)c2)cc1` (stereo not given), 41.6%; under `COc1cccc(COc2ccc(/C=C3/C(=O)Nc4cc(Cl)ccc43)cc2)c1`, 85.1%.
Consider `N#CC1(C#N)C2=C(CCCC2)NC(c2c(F)cccc2Cl)C1(C#N)C#N` (stereo not given), for which the growth is 53%.
As to `CC(=O)Oc1cc2ccccc2cc1C(C)C`, the growth is 98.8%.
For the molecule `O=C(C1CCCCC1)[C@@H]1[C@]2(C(=O)NC3CCCCC32)[C@@H]2CCCN2[C@@]12C(=O)NC1CCC(Cl)CC12` (stereo not given in full), the growth is -67% [100 µM] (active).
The figure for `Clc1ccc2c(NCCCN3CCN(c4nc(N5CCOCC5)nc5ccccc45)CC3)ccnc2c1` is -74.3% (active); for `O=C(CN1CCN(c2cc3c(cc2F)c(=O)c(C(=O)N/N=C/c2ccccc2O)cn3C2CC2)CC1)N/N=C\c1ccccc1O` it is -4.47% (active); for `CCC(=O)Oc1ccc(-c2ccccc2)cc1Br` it is 98.4%.
Consider `CC(=O)Nc1cc(S(=O)(=O)O)cc2cc(S(=O)(=O)O)c(N=Nc3ccccc3)c(O)c12`, for which the growth was 93.5% and 101%.
Under `COc1cc2cc(NCc3ccc(F)cc3)nc(C)c2cc1OC` stands 62.8%; under `COc1cc2c(cc1O)CC[C@@H]1[C@@H]2CC[C@]2(C)[C@@H](OCCN(C)C)CC[C@@H]12`, 19.3%; under `c1ccc(CO[C@H]2CO[C@H]3[C@@H]2OC[C@@H]3Oc2ccc(Nc3ncnc4ccsc34)cc2)cc1`, 51.5%.
As for `CN(C)CCCNc1nc2ccccc2c2c(=O)c3cc(F)ccc3sc12`, the growth was -6.97% (active).
As to `O=C(N/N=C/c1ccccc1O)c1ccccc1`, the growth is 12.1%.
For `COc1ccc(OC)c(/C=N/Nc2ncnc3c2c(C)nn3C)c1`, the growth was 106%.
The figure for `O=c1[nH]c(=S)[nH]c(O)c1/C=C1\C=Nc2ccccc21` is 103%; for `COC(=O)Nc1nc2ccc(Sc3ccccc3)cc2[nH]1` it is -3.91% (active).
Under `COc1ccc(-c2nn(-c3ccccc3)cc2/C=C/C(=O)NNC(=O)Nc2ccc(C)cc2)cc1` stands 102%; under `O=CN1N=C(c2ccc(Cl)cc2)CC1c1cccc(Nc2ccnc3cc(C(F)(F)F)ccc23)c1` (stereo not given), 32.9%.
Under `Cc1ccc(/C=C2\CN(Cc3cn(CCNc4ccnc5cc(Cl)ccc45)nn3)C/C(=C\c3ccc(C)cc3)C2=O)cc1` stands -31.1% (active); under `CC(C)[C@H](CN)NC[C@H](C)NS(=O)(=O)c1ccc(C(C)(C)C)cc1`, 86.5%.
`Cc1cc(C)c2c(N)c3cccc(C)c3nc2n1`: the growth is -54.4% (active).
As for `CCN(CC)c1ccc(/C=C/c2ccc3cc(C)ccc3[n+]2CC)cc1`, the growth was -24% (active).
The figure for `CC(=O)NNC(=O)c1sc(NC(C)=O)nc1C` is 104%.
Under `COc1cc(/C=C/C(=O)N2CCN(C(=O)/C=C/c3ccccc3)CC2)cc(OC)c1OC` stands 107%.
For the molecule `CC(=O)c1cc2c(N)c(C(=O)Nc3cccc4ccncc34)sc2nc1C`, the growth was 71.6%.
Under `N/C(=N\C(N)=N\c1nc2ccccc2s1)c1ccnc(Br)c1` stands 96.6%.
Under `O=C(CSSCC(=O)c1ccc(Cl)cc1)c1ccc(Cl)cc1` stands 74.8%.
For the molecule `COc1c(C(NC(=O)c2ccccc2)c2sccc2C)cc(Cl)c2cccnc12` (stereo not given), the growth is 102%.
Turning to `O=C(Nc1ccc2ncnc(Nc3ccc(Oc4cccc(F)c4)c(Cl)c3)c2c1)c1ccc(CNCCO)cc1`, the growth was -46% (active).
Under `COc1ccc(CCCc2c3[n+](cc4c(OC)c(OC)ccc24)CCc2cc4c(cc2-3)OCO4)cc1` stands 1.74% (active); under `CCCCCCCC/C=C/CCCCCCCC1=NCC[N+]1(CCO)CCO`, 23%.
The figure for `O=C(/C=C/c1ccccc1)c1ccc(O)c(CN2CCN(c3cc4c(cc3F)c(=O)c(C(=O)O)cn4C3CC3)CC2)c1` is 3.64% (active); for `N#C/C(=C\c1cn(Cc2ccccc2)c2ccccc12)C(=O)Nc1ncc(Cc2ccccc2Cl)s1` it is -14.7% (active).
